{
  "source": "PubChem BioAssay (NCI)",
  "note": "About 83,000 compounds went through this panel and 20% of them were active in at least one assay; those are over-represented in the sample as a whole.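 Single-concentration screen, 48 h exposure, 96-well plates. Endpoint: percent growth. Below 10 = active.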 Unmarked numbers belong to inactive results. Activity calls are given as the source filed them.",
  "data": [
    {"tested_on": "NCI-H226 lung", "experiment": "NCI-60 one-dose screen, 48 h (100 = growth as untreated, 0 = no growth, -100 = all killed)", "conditions": "10 µM unless noted", "experimental": "Growth inhibition of the NCI-H226 human Non-Small Cell Lung tumor cell line is measured as a screen for anti-cancer activity. Cells are grown in 96 well plates and exposed to the test compound for 48 hours. Compounds are tested at a single concentration, which is 10^-5 M for most compounds. The reported endpoint is percent growth (GI% or GIPRCNT), where numbers from 0 - 100% represent growth inhibition, and numbers from -100% - 0 represent cell death. For example, a value of 40 represents 60% growth inhibition. A value of 0 means no net growth occurred over the course of the experiment. A value of -40 indicates 40% of cells at the beginning of the experiment died by the end of the experiment. A value of -100 means all cells are dead at the end of the experiment.\nNCI-60 Human Tumor Cell Lines Screen was performed using the standard one-dose NCI protocol, which is described in more detail at https://dtp.cancer.gov/discovery_development/nci-60/default.htm.\nCompounds with GIPRCNT values below 10 were considered active. Activity score was based on GIPRCNT using the following formula: […]\nScore is 0 for GIPRCNT values of 100 or above, 50 for GIPRCNT values of 0, and 100 for GIPRCNT values of -100.", "values": [
      {"smiles": "c1ccc(C(CC2=NCCCN2)c2ccccc2)cc1", "growth": "98%"},
      {"smiles": "COc1ccc(NC(=O)c2ccc(C(F)(F)F)nc2Nc2ccc(Cl)cc2C)cc1Cl", "growth": "26.7%"},
      {"smiles": "CCN(CC)CCNc1c(C)cc(CO)c(Cl)c1C", "growth": "-23.6% (active)"},
      {"smiles": "O=C1/C(=C\\c2cccn2Cc2ccc(F)cc2)c2ccccc2N1c1c(Cl)cccc1Cl", "growth": "64%"},
      {"smiles": "COc1ccc(/C=C2\\N=C(c3cccnc3)N(c3ccccc3)NC2=O)cc1", "growth": "86.8%"},
      {"smiles": "CC(=O)OC1Oc2ccccc2-c2oc3nc(=N)n(C)c-3cc21", "note": "(stereo not given)", "growth": "117%"},
      {"smiles": "CC(C)N1CCN(c2ccncc2S(=O)(=O)N2CCN(C)CC2)CC1", "growth": "89.7%"},
      {"smiles": "COc1ccc(Nc2ncnc3c2sc2nc(C)cc(C)c23)cc1", "growth": "103%"},
      {"smiles": "COc1cc(C2CC(c3ccc(Cl)cc3)=NN2C=O)ccc1OS(=O)(=O)c1ccc(C)cc1", "note": "(stereo not given)", "growth": "84.5%"},
      {"smiles": "COc1cc2cc(C(=O)Nc3ccccc3)c(N)nc2cc1OC", "growth": "65.2%"},
      {"smiles": "O=C(O)/C=C(\\c1nc2ccc([N+](=O)[O-])cc2[nH]1)c1cc(Cl)ccc1O", "growth": "34.4%"},
      {"smiles": "CCN(CC)CCCNc1cccc2c(C)cc(OC)nc12", "growth": "91%"},
      {"smiles": "CCc1ccc2c(c1)N(CCO)C1=C(C(=O)OC1)C2c1cccc(Cl)c1", "note": "(stereo not given)", "growth": "32.4%"},
      {"smiles": "O=C(Cc1ccc(Nc2ccnc(C(F)(F)F)c2)cc1)N/N=C/c1ccccc1O", "growth": "51.4%"},
      {"smiles": "N=C(N)c1ccc(-c2ccc(-c3cc(Cl)cc(Cl)c3)o2)nc1", "growth": "99.5%"},
      {"smiles": "O=C(NNC(=S)Nc1ccccc1)c1ccc(Nc2ncnc3c2cnn3-c2cccc(Br)c2)cc1", "growth": "94.3%"},
      {"smiles": "O=C(/C=C/c1ccccc1)C(Br)C(Br)c1ccccc1", "note": "(stereo not given)", "growth": "-36.8% (active)"},
      {"smiles": "COc1ccc(C2=NN(C=O)C(c3ccc(OS(=O)(=O)c4ccc(C)cc4)c(OC)c3)C2)cc1", "note": "(stereo not given)", "growth": "67.4%"},
      {"smiles": "CCCCCCCCNC(C)C(O)c1ccc(SC(C)C)cc1", "note": "(stereo not given)", "growth": "96%"},
      {"smiles": "Cn1c(=O)c2c3c(oc2c2ccccc21)C(=O)c1ccccc1C3=O", "growth": "73.2%"},
      {"smiles": "OC(c1cc(-c2ccc(C(F)(F)F)cc2)nc(-c2ccc(C(F)(F)F)cc2)c1)C1CCCCN1", "note": "(stereo not given)", "growth": "-71.2% (active)"},
      {"smiles": "Brc1ccccc1Cn1c(-c2cncs2)nc2ccccc21", "growth": "70.5%"},
      {"smiles": "COC(=O)c1cc2oc(/C=N/NC(=O)c3cc4oc(-c5cccc(C(F)(F)F)c5)cc4[nH]3)cc2n1Cc1ccccc1", "growth": "109%"},
      {"smiles": "Nc1ncnc2c1N=C(c1ccc(F)cc1)CC(c1sc(Cl)nc1Cl)N2", "note": "(stereo not given)", "growth": "90.1%"},
      {"smiles": "Cc1ccc(/C=C/C(=N/N=C(N)N)c2ccccc2)cc1", "growth": "59.5%"},
      {"smiles": "COc1cc2nccc(Oc3ccc(NC(=O)C4(C(=O)Nc5c(F)cc(F)cc5F)CC4)cc3)c2cc1Oc1ccc(N)cn1", "growth": "37.7%"},
      {"smiles": "Cc1c(C)c(C)c([N+](=O)[O-])c([N+](=O)[O-])c1C", "growth": "104%"},
      {"smiles": "C#CC[C@@H]1C[C@]2(C)[C@H]3CC[C@@H]4[C@H]5C(C(=C)C)CC[C@]5(C(=O)NCCN(CCN)CCN)CC[C@@]4(C)[C@]3(C)CC[C@H]2C(C)(C)[C@H]1OC(C)=O", "note": "(stereo not given in full)", "growth": "65.9%"},
      {"smiles": "CCOC(=O)C1=C(C)NC(SCc2nnc(-c3ccc(Cl)cc3)o2)=NC1c1ccc(Br)cc1", "note": "(stereo not given)", "growth": "78.9%"},
      {"smiles": "Fc1cc(-c2nnc3sc(-c4ccc(Cl)cc4)nn23)c(Cl)cc1Cl", "growth": "93.2%"},
      {"smiles": "C#CC[C@@H]1C[C@]2(C)[C@H]3CC=C4[C@H]5[C@@H](C)[C@H](C)CC[C@]5(C(=O)NCCCN5CCN(CCCN)CC5)CC[C@@]4(C)[C@]3(C)CC[C@H]2C(C)(C)[C@H]1OC(C)=O", "growth": "86.5%"},
      {"smiles": "COc1cc(-c2nc(-c3nc4cc(C(=O)c5ccccc5)ccc4[nH]3)cc3c2[nH]c2ccccc23)cc(OC)c1OC", "growth": "91.1%"},
      {"smiles": "O=C(Nc1ccc(Cl)c(C(F)(F)F)c1)c1ccc(Nc2ccc(Cl)nn2)cc1", "growth": "84.2%"},
      {"smiles": "CC(COC(=O)c1ccccc1)N1CC2CCC(C1)O2", "note": "(stereo not given)", "growth": "98.2%"},
      {"smiles": "COc1cc(C2Nc3ccccc3S2)cc(CN2CCOCC2)c1O", "note": "(stereo not given)", "growth": "92.3%"},
      {"smiles": "CC(C)OC(=O)c1ccc([N+](=O)[O-])cc1", "growth": "106%"},
      {"smiles": "C/C(=C\\C(=N\\N=C(N)N)c1ccc(Cl)cc1)c1ccc(Cl)cc1", "growth": "-69.6% (active)"},
      {"smiles": "COc1ccc2nc(NC(=O)/C(=C/c3cc(OC)c(OC)c(OC)c3)c3ccc(OC)c(OC)c3)sc2c1", "growth": "80.2%"},
      {"smiles": "COc1ccc(/C(=C\\c2cc(OC)c(OC)c(OC)c2)C(=O)N2CCNCC2)cc1", "growth": "94%"},
      {"smiles": "CN(C)c1ccc(C(c2ccccc2)c2ccc(N(C)C)cc2)cc1", "growth": "95.2%"}
    ]}
  ]
}
